Results reported in PubChem BioAssay AID1532 (PCMD, 2009).
Screen size: about 110,000 compounds; about 420 (0.38%) were called active. Cut-off read from the data, not from the text of the source: active = inhibition above about 30% (passing the limit was not always enough); inconclusive = no clear call, values can overlap the other calls. Only a selection was taken, and actives are over-represented in it overall.

System: RmlC (dTDP-4-dehydrorhamnose 3,5-epimerase) and RmlD (dTDP-4-dehydrorhamnose reductase), coupled enzyme assay
Assay: RmlC and RmlD coupled enzyme inhibitors, primary screen, biochemical, 384-well, compound mixtures, retest (AID 1532)
Details: 384-well mixture HTS, at 5.5 µM, stronger effect = higher value
[1] = measured here: mean retest inhibition

| Structure (SMILES) | inhibition | inhibition [1] |
| --- | --- | --- |
| COC(=O)COc1cccc2c(=O)n(CC(=O)NCCc3ccc(OC)c(OC)c3)ccc12 | 9.94% (inactive) |  |
| O=c1c(-c2ccccc2)coc2cc(O)ccc12 | 44.3% (inactive) | 18% |
| CCC(=O)Nc1cccc(C2=NOC3(C2)C[C@@H](C(N)=O)N(C(=O)c2cc([N+](=O)[O-])cc([N+](=O)[O-])c2C)C3)c1 (stereo not given in full) | 4.35% (inactive) |  |
| COc1ccc(-c2cc3ccc(OCc4nn[nH]n4)cc3oc2=O)cc1 | 94.2% (inactive) | 82.7% |
| O=C1N[C@@H](Cc2ccccc2)C(=O)N2[C@@H]3N(S(=O)(=O)c4ccc(F)cc4)c4ccccc4[C@]3(Br)C[C@@H]12 | -18.2% (inactive) |  |
| CC(=O)Nc1ccc(-c2cn3cccnc3n2)cc1 | 102% (active) | 156% |
| c1ccc(-c2cn3c(n2)CCc2ccc4cccnc4c2-3)cc1 | -52.8% (inactive) |  |
| CN1CCN(C(=O)C2=C[C@H](c3ccc4c(c3)OCO4)C[C@H](OCc3ccc(CO)cc3)O2)CC1 | 8.25% (inactive) |  |
| C=C1CCN([C@H](C(=O)NCc2cc(OC)c(OC)c(OC)c2)C(C)C)S(=O)(=O)c2ccccc21 | 5.25% (inactive) |  |
| Cc1nc(-c2ccccc2)sc1C1(C)CC(c2cccnc2)=NO1 (stereo not given) | 1.85% (inactive) |  |
| NC(=O)CC[C@@H]1NC(=O)[C@H](CO)NC(=O)c2cc([N+](=O)[O-])cc(I)c2NCC[C@@H](C(N)=O)NC1=O | -1.33% (inactive) |  |
| CCOC(=O)c1c(NC(=O)C(C)Sc2c[nH]c3ccccc23)sc2c1CCC2 (stereo not given) | -9.18% (inactive) |  |
| OCC[C@H]1C[C@H](O)[C@@H](O)[C@]2(CCCCO2)O1 | 7.31% (inactive) |  |
| CC(C)(C)OC(=O)NCCCC1=CC2=CC(=O)C(C)(OC(=O)c3ccco3)C(=O)C2=CO1 (stereo not given) | -13.3% (inactive) |  |
| COc1ccc(C[C@H]2CN3C(=NC[C@H]3C)N2CCNC(=O)CCC2CCCCC2)cc1 | 6.01% (inactive) |  |
| COc1cccc(-c2nnc(N(C)C(=O)c3ccno3)s2)c1 | 11.7% (inactive) |  |
| CN(C(=O)c1ccno1)c1nnc(-c2cccnc2)s1 | 11.4% (inactive) |  |
| CCCC(=O)Nc1cccc(-c2cn3ccsc3n2)c1 | 3.46% (inactive) |  |
| COC(=O)COc1ccc2oc(=O)cc(C)c2c1 | 10.6% (inactive) |  |
| CCOC(=O)c1cccc(NC(=O)c2ccc(F)cc2F)c1 | -9.66% (inactive) |  |

| Structure (SMILES) | inhibition | inhibition [1] |
| --- | --- | --- |
| O=C(NCC1CC1)c1onc(CSc2ccccc2)c1C(=O)NCC1CC1 | -3.31% (inactive) |  |
| COC(=O)CCCC1=CC2=CC(=O)C(C)(OC(=O)c3cccs3)C(=O)C2=CN1CC1CC1 (stereo not given) | 1.92% (inactive) |  |
| C#Cc1ccc([C@@H]2C=C(C(=O)O)O[C@H](OCCCCO)C2)cc1 | -5.63% (inactive) |  |
| CCOC(=O)N1CCN(C(=O)c2cc3c(ccc4ccccc43)oc2=O)CC1 | 2.38% (inactive) |  |
| c1ccc(-c2cn3cccnc3n2)cc1 | 70% (active) | 81.6% |
| Cn1ccnc1-c1nnn(-c2ccc(F)cc2)n1 | -8.61% (inactive) |  |
| CC(=O)c1ccc2c(ccc3ccccc32)c1 | 5.48% (inactive) |  |
| O=C(NC1CC1)C1=C[C@H](c2c[nH]c3ccccc23)C[C@H](OCc2ccc(CO)cc2)O1 | 7.9% (inactive) |  |
| COc1ccc(CN2CC[C@H]3C=CC[C@@H](C(=O)N4CCOCC4)[C@H]3C2=O)cc1OC | 7.97% (inactive) |  |
| Cc1c(NC(=O)c2coc(=O)c(Br)c2)c(=O)n(-c2ccccc2)n1C | 75.6% (active) | 104% |
| CC(C)(C)n1nc(Cc2cccc3ccccc23)c(C#N)c1N | -12.7% (inactive) |  |
| O=c1[nH]snc1-c1c(Cl)cccc1Cl | -15.8% (inactive) |  |
| CCO[C@H]1OC(C(=O)NCc2ccccc2)=C[C@@H](c2coc3ccccc3c2=O)[C@@H]1CCCO | 1.17% (inactive) |  |
| NC(=O)CC(NC(=O)Cc1cccc2ccccc12)c1ccc(NCc2cc(F)ccc2F)c([N+](=O)[O-])c1 (stereo not given) | -7.96% (inactive) |  |
| NC(=O)CC[C@@H]1NC(=O)[C@@H]2CCCN2C(=O)c2cc([N+](=O)[O-])cc(F)c2NCCC[C@@H](C(N)=O)NC1=O | -71.2% (inactive) |  |
| CCOC(=O)/C=C/CN(C(=O)OC(C)(C)C)S(=O)(=O)N1CC=CC1 | -3.8% (inactive) |  |
| COc1ccc(C#Cc2c(-c3ccc(OC)cc3)oc3ccc(-c4ccc5c(c4)OCO5)cc23)cc1 |  | 110% |
| O=C(Nc1ccccc1)c1ccccc1NC(=O)C(F)(F)F | 8.91% (inactive) |  |
| CNC(=O)c1[nH]cnc1C(=O)N[C@@H](CC(C)C)C(=O)OCc1ccccc1 | 1.9% (inactive) |  |
| COc1ccc(CNC(=O)c2cc3c(=O)n4ccccc4nc3n(CC3CCCO3)c2=N)cc1 (stereo not given) | -12.4% (inactive) |  |
